CHX counter: counter-screen for Shiga toxin inhibitors: cycloheximide protein synthesis inhibition; cell reporter, cycloheximide protein synthesis inhibition counterscreen; max response, %; 300,000 tested, 12% active; AID 2314; in the data active = max response mostly above about 13%, no sharp cut-off; inactive = mostly below about 14%; also: read at 38.3 µM for the half of the compounds with a filed dose; 0% is about no effect
Pf growth 96h: P. falciparum growth inhibition at 96 hours; P. falciparum luciferase reporter growth, 96 h; Potency, µM (doses to about 28.7 µM), inactives show top-dose activity change, negative = inhibition, actives largely listed as inhibitors; 320,000 tested, 6.9% active; AID 504834; also: potency is read from the fitted curve at half-maximal effect; % is scaled to controls: 0 for no effect and ±100 for the full control effect
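Cell-based qHTS: luciferase-tagged P. falciparum in erythrocytes (2% hematocrit, 0.05% parasitemia final) incubated with compounds for 96 hours, 37 C, 5% CO2; luciferase detection reagent then added and luminescence measured.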
Pf growth 48h: inhibits P. falciparum growth in the first generation, 48 h | Potency, µM (top dose mostly 28.7 µM), for inactives: at the highest dose activity change, negative = inhibition, actives largely listed as inhibitors | AID 504832 | P. falciparum luciferase growth in erythrocytes, 48 h | 310,000 tested, 5.9% active; also: potency is read from the fitted curve at half-maximal effect; % is scaled to controls: 0 for no effect and ±100 for the full control effect
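In quantitative HTS format, infected erythrocytes bearing luciferase-reporter parasites were treated for a single generation at 37 C. Luminescence after adding detection reagent served as the growth measure.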
SARS PLpro yeast: inhibitors of SARS-CoV papain-like protease in yeast; S. cerevisiae expressing SARS-CoV PLpro, growth rescue; Potency, µM (doses to about 32.9 µM), without a hit: at the top dose activity, positive = growth rescue, most hits filed as activators; 330,000 tested, 0.19% active; AID 485353; calls by dose curve; also: potency is read from the fitted curve at half-maximal effect; 0% is about no effect; nearly all actives have a fitted effect of over 55% in size
AMA1 RON2 block: AMA1-RON2 (P. falciparum) interaction inhibition; AlphaScreen AMA1-biotinylated RON2 peptide binding; Potency, µM (top dose mostly 58.2 µM), inactives show top-dose activity change, negative = inhibition, usual class: inhibitors; 360,000 tested, 0.2% active;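 also: potency is read from the fitted curve at half-maximal effect; 0% = vehicle wells and -100% = peptide control; nearly all actives have a fitted effect of over 45% in size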
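AMA1 (3D7) with his tag at 25 nM final met compounds first, then biotinylated RON2 peptide at 25 nM; detection used donor plus acceptor beads, 10 µg/mL apiece, read by AlphaScreen after 30 min at room temperature.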
Shiga inhibitor: blocks Shiga toxin action in Vero cells; Vero cells, Shiga toxin protein synthesis inhibition reporter; inhibition, % at 38.7 µM; 290,000 tested, 9.2% active; in the data active = inhibition mostly above about 28%, no sharp cut-off; inactive = mostly below about 43%; also: 0% is about no effect
An asterisk follows results filed as active; ? = inconclusive; / = no result shown; + = active, no number; ! = repeats disagree; [ ] = another dose, or the depositor's remark. Sampled rows, rich in hits. Any-hit rate of the full collection: about 19%. Unless noted, calls follow the shape of the dose curve; as a rule, active = well fitted curve in the direction sought with a large enough effect; inconclusive = small, poorly fitted or top-dose-only effect, or another doubt; inactive = no such curve, though single readings can be large; an effect the other way counts as inactive or inconclusive.

SMILES | CHX counter | Pf growth 96h | Pf growth 48h | SARS PLpro yeast | AMA1 RON2 block | Shiga inhibitor
CC1=CC(=O)C(C(C)C)=C/C1=N/OS(=O)(=O)c1ccccc1 | 3 | ? | 0.47µM* | -5% | ? | 42
CCOC(=O)C1=C(C)N=c2s/c(=C\c3ccc(OCC(=O)O)cc3)c(=O)n2C1c1ccc(Cl)cc1 (stereo not drawn) | -2 | 1.5µM* | 9.3µM* | 2% | 23% | 28
Cc1nnc(SCc2ccc(F)cc2)s1 | 28* | / | 46% | -2% | 24% | 55*
Cc1cc(S(=O)(=O)N(Cc2ccccc2Cl)c2ccc3c(c2)CCC3)ccc1-n1cnnn1 | -2 | 87% | 12µM* | -9% | 12% | -5
CCOC(=O)c1ccc(N2C(=O)c3n[nH]c(C)c3C2c2ccco2)cc1 (stereo not drawn) | 6 | 27%[5.75 µM] | -18% | -1% | -1% | -6
Cn1cc(/C=C/c2cc[n+](C)cc2)c2cc(Cl)ccc21 | 0 | 0.17µM* | 0.66µM* | -3% | -4% | -12
C=CCn1c(SCC(=O)Nc2ccccc2C)nc(O)cc1=O | -7 | 72% | ? | 2% | 1% | -11
Cc1ccc(-c2cnn(-c3cccc(C(F)(F)F)c3)c2N)cc1 | 41* | 184% | 30% | -17% | -7% | 89*
O=C(Nc1ccc(F)c(Cl)c1)C1Cc2c(-c3ccc4c(c3)OCO4)ccnc2O1 (stereo not drawn) | / | / | / | / | -12% | /
CC(=O)Nc1ccc(S(=O)(=O)NCCC(=O)N2CCCCC2)cc1 | / | 8% | -22% | -1% | -24% | /
CCOC(=O)N1CCN(C(=O)c2c(Cl)cnn2C)CC1 | -1 | -9% | 5% | 0% | -12% | -9
CCCNc1ccc(C(=O)OCC)cc1[N+](=O)[O-] | 52* | 0% | 193% | 3% | ? | 83*
O=C1C=C(Nc2ccccc2O)c2ccccc2C1=O | 17* | 9.3µM* | 10µM* | -22% | -26% | 84*
CC(=O)c1cccc(N2C(=O)CC(N3CCN(S(=O)(=O)c4ccc(Cl)cc4)CC3)C2=O)c1 (stereo not drawn) | / | 23% | 1% | -4% | 5% | /
C=CCOc1ccccc1CNCCNC(=O)c1nonc1N | 13 | 13% | 13% | -1% | 6% | 17
CCn1nnc2sc3c(c2c1=O)CCC(C)C3 (stereo not drawn) | 38* | 0% | 52% | -4% | -11% | 25
O=C(CCC(=O)N1CCOc2ccccc21)NC1CCN(Cc2ccccc2)CC1 | -3 | 31% | 10% | 8% | 5% | -5
Cc1c(C)n(CCc2ccccc2)c2ncnc(NN)c12 | 16* | -48% | -3% | -2% | 35% | 25
CCCC(=O)N1CCN(c2ccc(NC(=O)c3sc4ccccc4c3Cl)cc2)CC1 | -1 | 4.7µM* | ? | 5% | 15% | 15
O=C(Cn1nnc(-c2cccs2)n1)NNC(=O)c1ccccc1Cl | 6 | 18% | 34% | -1% | 72% | -13
Cc1ccc(C2=CC(c3ccc(N(C)C)cc3)n3nnnc3N2)cc1 (stereo not drawn) | 26* | -3% | / | -15% | 13% | 24
O=C(c1cc(-c2ccccc2)nc2ccccc12)N1CCCc2ccccc21 | 13 | ? | 2.9µM* | -38% | ? | -6
c1ccc(CCNc2ccc3c(c2)Cc2ccccc2-3)nc1 | / | / | / | / | -20% | /
CCCC(C)NC(=O)C1CC(=O)N(CCc2ccc(F)cc2)C1 (stereo not drawn) | 2 | 0.93µM* | 0% | -7% | -2% | 37
Cc1nn(Cc2ccccc2)c2c1C(c1ccncc1)C(C#N)=C(N)O2 (stereo not drawn) | -1 | ? | -17% | 0% | 5% | 19
COCCNS(=O)(=O)c1cc(OC)ccc1OC | 8 | 10% | 9%[5.75 µM] | 0% | -18% | 37
O=C(COC(=O)COc1cccc(C(F)(F)F)c1)NC1CCS(=O)(=O)C1 (stereo not drawn) | / | 14% | -10% | 1% | 11% | /

Screens from PubChem.
